# Reference: PubChem BioAssay (NCATS)
# “And” between values parts separate entries of the source, which are not always exact repeats. Identical values can stand only once. Records with an inconclusive call do not appear. Unmarked numbers belong to inactive results. The source made the active and inactive calls. Calls come from the whole dose curve; as a rule, active = well fitted cell-killing curve with a large enough effect; inconclusive = small, poorly fitted or top-dose-only effect; inactive = flat fitted curve, though single readings scatter.
# Assays:
# [1] = Quantitative highthroughput screen to assess conditional lethalithy of P12 Ichikawa cells grown in RPMI1640 with dialyzed fetal bovine serum (RPMI+ds) (AID 1963880); conditions: Potency: P12-Ichikawa viability; note: nearly all actives have a fitted effect of over 35% in size;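 for viability: 100% = DMSO wells and 0% = empty wells on each plate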
# In short: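 Each medium arm—HPLM with 10% dialyzed FBS, or RPMI1640 with 5 mM glucose and 10% untreated or dialyzed FBS—was screened against an 11-point, 3-fold compound titration for 48 h at 37 °C, with CellTiter-Glo luminescence as endpoint.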
# [2] = Cellular viability qHTS for adrenocortical cancer (ACC) cell line SW-13 (AID 1963989); conditions: SW-13 ACC cells viability, CellTiter-Glo, 48 h; activity (max response): active compounds read low; note: nearly all actives have a fitted effect of over 65% in size;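 for activity (max response): cells grown in serum-free medium with ITS supplement; % is set by controls: 0 for no effect and ±100 for the full control effect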
# In short: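 48 h treatment, SW-13 in ITS/DMEM serum-free; doses up to 46 uM; readout CellTiter-Glo luminescence; curve fit four-parameter logistic.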
# Potency is the fitted concentration of half-maximal effect.
compound,measurement,setting,value
NC(=O)c1cnc(N[C@@H]2CCCC[C@@H]2N)nc1Nc1cccc(-n2nccn2)c1,Potency,[1],inactive
C[C@@H](Oc1cc(-c2cnn(C3CCNCC3)c2)cnc1N)c1c(Cl)ccc(F)c1Cl,Potency,[1],18.7 µM (active)
O=C1S/C(=C\c2ccc(OCc3cccc(B(O)O)c3)cc2)C(=O)N1Cc1ccc(F)cc1,activity (max response),[2],-17.7%
COc1ccc(Oc2cc(NCCC(F)(F)F)c3ncc(-c4ccc(C(=O)NC5CC5)c(C)c4)n3n2)c(F)c1F,activity (max response),[2],-17.7%
COCCNCc1ccc(-c2cc3nccc(Oc4ccc(NC(=O)C5(C(=O)Nc6ccc(F)cc6)CC5)cc4F)c3s2)nc1,Potency,[2],3.55 µM (active)
CNCCCN1c2ccccc2CCc2ccccc21,Potency,[2],20.6 µM (active)
COc1cc2c3c(n(CCCN4CCOCC4)c(=O)c2cc1OC)-c1cc2c(cc1C3=O)OCO2,Potency,[2],2.51 µM (active)
CC(=O)OC/C=C(C)/C=C/C=C(C)/C=C/C1=C(C)CCCC1(C)C,activity (max response),[2],4.17%
COc1cc2c(cc1OC)C(=O)C(CC1CCN(Cc3ccccc3)CC1)C2 (stereo not drawn),activity (max response),[2],-16.2%
N#C/C(=C1\SCC(c2ccccc2Cl)S1)n1ccnc1 (stereo not drawn),activity (max response),[2],-13.5%
COc1ccc([C@@H](O)[C@@H](C)Oc2ccc([C@H]3O[C@H](c4ccc(O[C@H](C)[C@H](O)c5ccc(OC)c(OC)c5)c(OC)c4)[C@H](C)[C@H]3C)cc2OC)cc1OC,Potency,[2],0.316 µM (active)
CC(C)n1c(/C=C/[C@@H](O)C[C@@H](O)CC(=O)O)c(-c2ccc(F)cc2)c2ccccc21,activity (max response),[2],5.25%
Cc1cc(C)c(/C=C2\C(=O)Nc3ccccc32)[nH]1,activity (max response),[2],5.7% and 12.2%
C[C@H]1CNCCCN1S(=O)(=O)c1cccc2cncc(F)c12,activity (max response),[2],-17.2%
OC1CCC([C@H](O)C[C@H]2c3c(F)cccc3-c3cncn32)CC1 (stereo partly drawn),activity (max response),[2],-0.756%
O=C(Nc1cccc(C(F)(F)F)c1)c1cccc2cc(Oc3cc(CO)ncn3)ccc12,activity (max response),[2],9.86%
O=C(O)CNC(=O)c1ncc(-c2cccc(Cl)c2)cc1O,activity (max response),[2],5.73%
CN1CCCCC1CCN1c2ccccc2Sc2ccc(S(C)=O)cc21 (stereo not drawn),activity (max response),[2],-6.63%
